The results in this text go back to article PMC5540273 (PLoS ONE, 2017).

Among the test systems are AAK1; ABL1-nonphosphorylated; ABL1-phosphorylated; ABL2; ACVR1B; ACVR1; ACVR2A; ACVR2B; ACVRL1; ADCK4; AKT1; AKT2; AKT3; ALK; ANKK1.
Common to all, as to settings: concentration: 1 μM,replicates: in singlicate; n = 1
The next test has as its system T1, ADCK3.
T1 construct: gene CABC1

For another test, the system named is T2, AMPK-alpha1.
T2 construct: gene PRKAA1

A further test deals with T3, AMPK-alpha2.
T3 construct: gene PRKAA2

A further test deals with T4, ARK5.
T4 construct: gene NUAK1

A further test has as its system T5, ASK1.
T5 construct: gene MAP3K5
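Further: KINOMEscan kinase panel screen.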

On to `C[C@@H]1CNc2c(sc3ccc4nc(-c5ccc(O)cc5)ccc4c23)C(=O)N1`, for which the “%Inh” value in the test with AAK1 was 29%; in the test with ABL1-nonphosphorylated it was 48%; in the test with ABL1-phosphorylated, 10%; in the test on ABL2, 3%; in the test with ACVR1B, 22%; in the test with ACVR1 it was 11%. Further, the “%Inh” value with ACVR2A is 8%; with ACVR2B, 52%; with ACVRL1 it was 45%; in the test with ADCK3, 0%; in the test on ADCK4, 10%; in the test on AKT1, 0%. In addition, the “%Inh” value is reported as 0% in the test with AKT2; 0% in the test with AKT3; 16% in the test on ALK; 30% with AMPK-alpha1; 0% with AMPK-alpha2; 0% with ANKK1. The “%Inh” value in the test on ARK5 came out at 0%; in the test on ASK1 it was 91%.

On to `O=C(Nc1n[nH]c2cc(-c3ccco3)ccc12)C1CC1` [SB-737447], for which the “%Inh” value in the test with AAK1 is 100%; in the test on ABL1-nonphosphorylated it was 37%; in the test on ABL1-phosphorylated, 28%; with ABL2, 0%; in the test on ACVR1B, 5%; in the test with ACVR1 it was 0%. Further, the “%Inh” value in the test on ACVR2A is 9%; with ACVR2B, 0%; in the test with ACVRL1 it was 0%; with ADCK3, 8%; with ADCK4, 7%; in the test with AKT1, 0%. Besides, the “%Inh” value is 0% in the test with AKT2; 0% in the test on AKT3; 7% in the test with ALK; 3% in the test with AMPK-alpha1; 0% in the test on AMPK-alpha2; 27% with ANKK1. For the same compound, the “%Inh” value in the test on ARK5 and with ASK1 was 0% throughout.

For the compound `Cn1cc(-c2cccc3c(N)c(C(N)=O)nnc23)cn1`, the “%Inh” value with AAK1 was determined as 36%; in the test with ABL1-nonphosphorylated it was 24%; in the test with ABL1-phosphorylated, 0%; in the test with ABL2, 9%; in the test on ACVR1B, 28%; in the test on ACVR1, 63%. For the same compound, the “%Inh” value is 27% with ACVR2A; 29% in the test with ACVR2B; 3% with ACVRL1; 15% with ADCK3; 11% with ADCK4; 0% in the test on AKT1. Besides, the “%Inh” value is 0% in the test with AKT2; 15% with AKT3; 10% in the test on ALK; 47% in the test with AMPK-alpha1; 49% in the test with AMPK-alpha2; 19% in the test with ANKK1. For the same compound, the results for the “%Inh” value in the test with ARK5 and with ASK1 were 0% and 1%, respectively.

With `NC(=O)Nc1sc(-c2ccc(F)cc2)cc1C(N)=O` [GW789449], the “%Inh” value was 60% in the test with AAK1; 49% with ABL1-nonphosphorylated; 0% in the test on ABL1-phosphorylated; 3% in the test on ABL2; 5% with ACVR1B; 0% in the test on ACVR1. The “%Inh” value with ACVR2A is given as 31%; with ACVR2B, 28%; with ACVRL1, 0%; with ADCK3 it was 5%; with ADCK4, 7%; in the test with AKT1, 0%. Also, the “%Inh” value in the test with AKT2 turned out to be 0%; in the test with AKT3 it was 0%; in the test with ALK, 52%; in the test on AMPK-alpha1, 25%; with AMPK-alpha2, 15%; in the test with ANKK1, 86%. Further, the “%Inh” value stood at 0% in the test with ARK5 and 26% with ASK1.

As to `O=C(Nc1cccc(Oc2ccc3nccn3n2)c1)Nc1cccc(C(F)(F)F)c1`, the “%Inh” value with AAK1 is listed as 0%; in the test on ABL1-nonphosphorylated, 98.2%; in the test on ABL1-phosphorylated it was 15%; in the test on ABL2 it was 71%; in the test on ACVR1B it was 0%; with ACVR1, 0%. The “%Inh” value in the test with ACVR2A was 22%; in the test with ACVR2B, 9%; with ACVRL1, 0%; with ADCK3 it was 0%; with ADCK4, 0%; in the test with AKT1 it was 0%. In addition, the “%Inh” value in the test on AKT2 was found to be 0%; in the test on AKT3 it was 7%; in the test with ALK it was 14%; with AMPK-alpha1 it was 0%; with AMPK-alpha2, 0%; in the test with ANKK1, 0%. The “%Inh” value was found to be 8% in the test on ARK5 and 0% with ASK1.

On to `NC(=O)c1ccc(-c2cc3ncnc(SCC(=O)O)c3s2)cc1`, for which the “%Inh” value with AAK1 is reported as 4%; with ABL1-nonphosphorylated, 57%; in the test with ABL1-phosphorylated, 20%; in the test on ABL2 it was 0%; with ACVR1B, 0%; in the test on ACVR1, 0%. The “%Inh” value is 8% in the test with ACVR2A; 17% in the test on ACVR2B; 0% with ACVRL1; 25% with ADCK3; 3% in the test on ADCK4; 0% in the test with AKT1. Further, the “%Inh” value in the test on AKT2, in the test with AKT3, in the test on ALK, with AMPK-alpha1, in the test on AMPK-alpha2 and in the test with ANKK1 was 0% in each case. Also, the “%Inh” value in the test with ARK5 and in the test with ASK1 was 0% each time.

With `CN(c1ccccc1CNc1nc(Nc2ccc3c(c2)CC(=O)N3)ncc1C(F)(F)F)S(C)(=O)=O`, the “%Inh” value in the test with AAK1 is on record as 10%; in the test with ABL1-nonphosphorylated it was 25%; in the test with ABL1-phosphorylated, 7%; with ABL2, 5%; with ACVR1B, 28%; with ACVR1, 0%. Moreover, the “%Inh” value in the test with ACVR2A, in the test on ACVR2B, with ACVRL1, in the test with ADCK3, in the test on ADCK4 and with AKT1 was 0% in each case. Also, the “%Inh” value is on record as 0% in the test on AKT2; 0% in the test on AKT3; 92.4% in the test on ALK; 74% with AMPK-alpha1; 70% in the test with AMPK-alpha2; 0% in the test on ANKK1. Also, the entries for the “%Inh” value with ARK5 and in the test on ASK1 were 92.1% and 0%, respectively.

In the case of `C[C@@H](Oc1cc(-n2cnc3cc(-c4cnn(C)c4)ccc32)sc1C(N)=O)c1ccccc1Cl` [GSK580432], the “%Inh” value in the test with AAK1 was found to be 82%; in the test with ABL1-nonphosphorylated, 58%; in the test on ABL1-phosphorylated, 63%; in the test on ABL2 it was 63%; with ACVR1B, 0%; in the test with ACVR1, 0%. Also, the “%Inh” value with ACVR2A came out at 0%; in the test with ACVR2B it was 25%; in the test with ACVRL1, 0%; with ADCK3 it was 13%; with ADCK4 it was 29%; in the test with AKT1, 0%. Besides, the “%Inh” value is recorded as 0% in the test with AKT2; 0% in the test with AKT3; 31% in the test on ALK; 39% in the test on AMPK-alpha1; 27% with AMPK-alpha2; 0% in the test on ANKK1. For the same compound, the “%Inh” value is recorded as 98.7% in the test with ARK5 and 0% in the test with ASK1.
